Laboratory results as given in PubChem BioAssay (NCATS).
Records with an inconclusive call do not appear. Where a call stands in place of a potency, no number is given. The source made the active and inactive calls. Calls follow the shape of the dose curve; as a rule, active = well fitted inhibition curve with a large enough effect; inconclusive = small, poorly fitted or top-dose-only effect; inactive = no such curve, though single readings can be large or run the other way.
Potency is read from the fitted curve at half-maximal effect.

Assay: NS1 protein of Zika virus - qHTS assay to identify small molecule inhibitors in human HEK 293 cells (AID 1347053); also: nearly all actives have a fitted effect of over 55% in size
Settings: HEK293 ZIKV MR766 infection, NS1 TR-FRET, 24 h; series mostly up to 46.1 µM
Source text: National Center for Advancing Translational Sciences [NCATS]
Johns Hopkins University School of Medicine
The non-structural 1 (NS1) protein of zika virus is known to associate with the viral replication complex. This cell-based TR-FRET ZIKV NS-1 assay measures the increased NS-1 protein in human HEK 293 cells after a 24-hour Zika virus infection by a TR-FRET assay readout. A decrease in the Time-resolved fluorescence energy transfer (TR-FRET) signal in this assay by small molecule treatment indicates an inhibitory effect of the small molecule on the expression of Zika virus NS1 correlating with Zika virus replication.
HEK 293 cells were cultured in EMEM (ATCC, Cat. # 30-2003) medium with 10% fetal bovine serum (GE healthcare Life Sciences, Cat. # SH30071.03), and 1% Pen/Strep (Gibco, Cat. # 15140-122). Cells were seeded in the assay plate and incubated at 37 C with 5% CO2 for 20 hours. Compounds were added to cells and incubated for one hour before addition of ZIKV MR766 strain solution to cells (MOI = 0.5). After an incubation at 37 C for 24 hours, the reagent mixture of TR-FRET ZIKV NS1 assay using two anti-ZIKV NS1 antibodies was added to assay plates. The TR-FRET signals in assay plates were measured using an Envision plate reader (PerkinElmer). Data were normalized by using the cell-containing wells without ZIKV as a negative control (0% NS-1) and wells containing ZIKV infected cells as a positive control (100% NS-1 level).
With `CN(C)CCC(c1ccccc1)c1ccccn1` (stereo not given) the Potency was “inactive”. For `CO[C@H]1C=CO[C@@]2(C)Oc3c(C)c(O)c4c(O)c(c5c(c4c3C2=O)NC2(CCN(CC(C)C)CC2)N=5)=NC(=O)C(C)=CC=C[C@H](C)[C@H](O)[C@@H](C)[C@@H](O)[C@@H](C)[C@H](OC(C)=O)[C@H]1C`, the Potency was “inactive”. In the case of `COc1cccc(-c2cc(=O)c3ccccc3o2)c1N`, the Potency is reported as “inactive”. In the case of `CCOc1ccc(Nc2nc(-c3c(C)nc4ccccn34)cs2)cc1`, the Potency is reported as “inactive”. For `Cc1ccc(/C=N/NC(=O)c2ccccc2Oc2ccccc2)o1`, the Potency was “inactive”. For `Cc1nnc(C(C)C)n1C1C[C@H]2CC[C@@H](C1)N2CC[C@H](NC(=O)C1CCC(F)(F)CC1)c1ccccc1` (stereo not given in full), the Potency was “inactive”. In the case of `CC=CC(=O)N(CC)c1ccccc1C`, the Potency is reported as “inactive”. With `COc1cc2c(cc1OC)CN(CCc1ccc(NC(=O)c3cc(OC)c(OC)cc3NC(=O)c3cnc4ccccc4c3)cc1)CC2` the Potency was “inactive”. In the case of `O=C(NOCC(O)CO)c1cc(Br)c(F)c(F)c1Nc1ccc(I)cc1F` (stereo not given), the Potency is reported as “inactive”. In the case of `O=C1C[C@@H](c2ccc(O)cc2)Oc2cc(O)cc(O)c21`, the Potency is reported as “inactive”. In the case of `CCC(CC)[C@H](NC(C)=O)[C@@H]1[C@H](O)[C@@H](C(=O)O)C[C@@H]1N=C(N)N`, the Potency is reported as “inactive”. For `Nc1ncnc2ccccc12`, the Potency was “inactive”. In the case of `CN(C)Cc1cccc(N=C(c2ccccc2)c2c(O)[nH]c3cc(C(=O)N(C)C)ccc23)c1`, the Potency is reported as “inactive”. For `O=C(O)c1ccccc1C(=O)Nc1ccc(-c2ccccc2)cc1`, the Potency was “inactive”. In the case of `O=c1[nH]cnc2c1ncn2[C@H]1CC[C@@H](CO)O1`, the Potency is reported as “inactive”. With `O=c1c(O)c(-c2ccc(O)cc2)oc2cc(O)cc(O)c12` the Potency was “inactive”. For `Clc1cc(Cl)cc(CNc2ncncc2-c2ccc3c(c2)OCO3)c1`, the Potency was 18.7 µM (active). For `CNC(=O)c1ccc2cc(C3(O)CCn4cncc43)ccc2c1` (stereo not given), the Potency was “inactive”. For `CN(C)C1CCN(C(=O)c2ccc(NC(=O)Nc3nc(N4CCOCC4)nc(N4CCOCC4)n3)cc2)CC1`, the Potency was 0.418 µM (active). In the case of `CC[C@@]1(O)C[C@H](O[C@H]2C[C@H](N(C)C)[C@H](O[C@H]3C[C@H](O)[C@H](O[C@H]4CCC(=O)[C@H](C)O4)[C@H](C)O3)[C@H](C)O2)c2c(cc3c(c2O)C(=O)c2c(O)cccc2C3=O)[C@@H]1C(=O)OC`, the Potency is reported as “inactive”. With `O=c1c(-c2ccc(O)cc2)coc2cc(O)ccc12` the Potency was “inactive”. For `NC1CCC(Nc2nc(Nc3ccc(C(=O)N4CCCCC4)cc3)c3ncn(-c4cccc(F)c4)c3n2)CC1` (stereo not given), the Potency was “inactive”. With `CC(C)n1cnc2c(NCCCCCCNC(=O)OC(C)(C)C)nc(NCCO)nc21` the Potency was “inactive”. For `Cc1cnc(C(=O)O)c[n+]1[O-]`, the Potency was “inactive”. For `O=C(O)CCc1nc(-c2ccccc2)c(-c2ccccc2)o1`, the Potency was “inactive”. With `CCOC(=O)O[C@]1(C(=O)OCCl)CC[C@@H]2[C@H]3CCC4=CC(=O)C=C[C@]4(C)[C@@H]3[C@@H](O)C[C@@]21C` the Potency was “inactive”. With `Cn1c(N2CCCCS2(=O)=O)nc(C(=O)NCc2ccc(F)cc2)c(O)c1=O` the Potency was “inactive”. In the case of `CCc1ccc(C=C2SC(=S)NC2=O)cc1`, the Potency is reported as “inactive”. In the case of `O=c1cc(-c2ccccc2)oc2cc(O)c(O)c(O)c12`, the Potency is reported as “inactive”. In the case of `C=C1C(=O)[C@@]23C(CC[C@@H]1[C@H]2O)[C@@]12CO[C@]3(O)[C@@H](O)[C@@H]1C(C)(C)CC[C@@H]2O` (stereo not given in full), the Potency is reported as 9.35 µM (active). With `C[C@]12CCC3c4ccc(O)cc4CCC3C1CCC2=O` (stereo not given in full) the Potency was “inactive”. With `CC(C)(C)c1cc(C(=O)O)c(NC(=O)Nc2ccc3[nH]ncc3c2)s1` the Potency was “inactive”. With `O=C1NC(=O)C(=Cc2ccc(-c3ccc(F)cc3)o2)S1` the Potency was “inactive”. For `Nc1nc(F)nc2c1ncn2[C@@H]1O[C@H](COP(=O)(O)O)[C@@H](O)[C@H]1O`, the Potency was “inactive”. In the case of `CC(=O)O[C@]1(C(C)=O)CC[C@H]2[C@@H]3C=C(Cl)C4=CC(=O)[C@@H]5C[C@@H]5[C@]4(C)[C@H]3CC[C@@]21C`, the Potency is reported as “inactive”. For `CCc1ccc(OCc2ccccc2C(=O)Nc2ccc3nc(C)cc(N)c3c2)cc1`, the Potency was 2.96 µM (active). With `CC/C(=C(\c1ccccc1)c1ccc(OCCN(C)C)cc1)c1ccccc1` the Potency was “inactive”. In the case of `NC(CO)(CO)CCc1ccc(Sc2cccc(OCc3ccccc3)c2)cc1Cl`, the Potency is reported as 9.35 µM (active). For `OC[C@H]1O[C@@H](Oc2cc(O)cc(C=Cc3ccc(O)cc3)c2)[C@H](O)[C@@H](O)[C@H]1O`, the Potency was “inactive”. In the case of `CC(=O)Oc1cc2c(s1)CCN(C(C(=O)C1CC1)c1ccccc1F)C2` (stereo not given), the Potency is reported as “inactive”.
